Experimental findings from publication PMC7862700, “An all-to-all approach to the identification of sequence-specific readers for epigenetic DNA modifications on cytosine” are described below.

Holding throughout (assay): DAPPL (digital affinity profiling via proximity ligation, sequencing); 10 mM Tris-HCl pH 7.5, 50 mM NaCl, 1 mM DTT, 4% glycerol, room temperature, 30 min; GST-TFs on glutathione beads, 16-mer random dsDNA library, 0.1% formaldehyde crosslink after washing; high values mean tight binding
What all share (details): protein: recombinant; tags: N-terminal GST; dsDNA, one strand shown

One experiment deals with T1, FLI1 (Homo sapiens, UniProt Q01543 1-452).
T1 sequence: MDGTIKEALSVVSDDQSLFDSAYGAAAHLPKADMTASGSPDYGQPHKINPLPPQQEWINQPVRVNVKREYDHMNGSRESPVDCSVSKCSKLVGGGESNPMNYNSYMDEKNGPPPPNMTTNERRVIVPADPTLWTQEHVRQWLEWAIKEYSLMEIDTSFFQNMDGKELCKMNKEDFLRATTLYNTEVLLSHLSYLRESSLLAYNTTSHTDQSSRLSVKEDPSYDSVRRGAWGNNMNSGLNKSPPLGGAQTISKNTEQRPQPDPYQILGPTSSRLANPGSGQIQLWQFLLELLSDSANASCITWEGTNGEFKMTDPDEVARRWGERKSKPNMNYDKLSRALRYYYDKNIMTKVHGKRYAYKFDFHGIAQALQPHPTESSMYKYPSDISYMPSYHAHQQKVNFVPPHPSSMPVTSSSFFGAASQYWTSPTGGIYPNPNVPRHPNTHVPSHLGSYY
Put shortly:
(§1)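 Binding signal is defined as a hexamer's read frequency for one factor over its frequency for the tag-only sample. To obtain reads, GST-fused human transcription factors were expressed in yeast, captured on glutathione beads, barcoded with DNA and pooled with that sample. Pools met 200 nmole of a 16-mer random double-stranded DNA library in Tris/NaCl/DTT/glycerol buffer for 30 min at room temperature before washing, 0.1% formaldehyde crosslinking, proximity ligation (BsaI/T4 ligase, 1 h, 37 °C), PCR and Illumina NextSeq500 sequencing.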

A further experiment addresses T2, ELK1 (Homo sapiens, UniProt P19419 1-428).
T2 sequence: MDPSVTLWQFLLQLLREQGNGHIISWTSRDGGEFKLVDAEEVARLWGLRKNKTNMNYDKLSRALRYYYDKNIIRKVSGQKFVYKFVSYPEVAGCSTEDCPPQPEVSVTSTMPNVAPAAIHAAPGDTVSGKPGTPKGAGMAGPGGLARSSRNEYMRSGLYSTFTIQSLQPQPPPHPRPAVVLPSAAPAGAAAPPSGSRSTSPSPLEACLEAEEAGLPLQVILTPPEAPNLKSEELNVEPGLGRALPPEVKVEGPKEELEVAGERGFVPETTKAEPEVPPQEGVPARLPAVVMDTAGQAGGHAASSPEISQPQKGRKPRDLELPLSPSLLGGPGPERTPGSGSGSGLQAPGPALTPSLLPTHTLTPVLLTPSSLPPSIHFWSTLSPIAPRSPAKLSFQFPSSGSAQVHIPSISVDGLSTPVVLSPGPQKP
Put shortly: as §1

A further experiment addresses T3, GABPA (Homo sapiens, UniProt Q06546 1-454).
T3 sequence: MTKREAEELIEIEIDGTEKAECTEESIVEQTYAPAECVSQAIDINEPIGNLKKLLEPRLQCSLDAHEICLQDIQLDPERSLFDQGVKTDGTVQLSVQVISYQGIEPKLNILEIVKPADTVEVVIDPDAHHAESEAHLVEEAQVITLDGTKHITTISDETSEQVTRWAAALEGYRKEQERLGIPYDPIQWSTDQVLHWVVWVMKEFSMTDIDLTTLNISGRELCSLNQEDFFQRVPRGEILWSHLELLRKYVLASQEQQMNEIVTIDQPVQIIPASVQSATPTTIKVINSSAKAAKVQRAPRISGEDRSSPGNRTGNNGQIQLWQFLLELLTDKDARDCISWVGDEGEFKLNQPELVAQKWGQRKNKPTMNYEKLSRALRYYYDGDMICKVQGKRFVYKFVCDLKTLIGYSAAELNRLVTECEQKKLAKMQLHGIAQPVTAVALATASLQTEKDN
Put shortly: as §1

For another experiment, the target named is T4, ERG (Homo sapiens, UniProt P11308 1-479).
T4 sequence: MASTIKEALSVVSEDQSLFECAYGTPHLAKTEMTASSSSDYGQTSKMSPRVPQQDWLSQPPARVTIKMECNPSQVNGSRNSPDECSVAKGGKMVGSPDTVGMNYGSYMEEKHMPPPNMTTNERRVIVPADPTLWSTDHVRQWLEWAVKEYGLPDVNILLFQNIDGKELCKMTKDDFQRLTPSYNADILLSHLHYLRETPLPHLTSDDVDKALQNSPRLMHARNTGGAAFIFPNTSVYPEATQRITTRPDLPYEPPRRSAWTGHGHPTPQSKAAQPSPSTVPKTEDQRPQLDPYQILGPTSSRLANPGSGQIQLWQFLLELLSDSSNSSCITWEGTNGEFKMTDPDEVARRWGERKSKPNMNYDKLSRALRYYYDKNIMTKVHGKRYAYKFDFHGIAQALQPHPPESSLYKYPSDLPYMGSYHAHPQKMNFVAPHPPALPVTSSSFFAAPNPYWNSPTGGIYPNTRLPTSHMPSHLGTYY
Put shortly:
as §1

The target of a further experiment is ELF1 (Homo sapiens, UniProt P32519 1-619). In a few lines: as §1
ELF1, sequence (P32519 whole entry): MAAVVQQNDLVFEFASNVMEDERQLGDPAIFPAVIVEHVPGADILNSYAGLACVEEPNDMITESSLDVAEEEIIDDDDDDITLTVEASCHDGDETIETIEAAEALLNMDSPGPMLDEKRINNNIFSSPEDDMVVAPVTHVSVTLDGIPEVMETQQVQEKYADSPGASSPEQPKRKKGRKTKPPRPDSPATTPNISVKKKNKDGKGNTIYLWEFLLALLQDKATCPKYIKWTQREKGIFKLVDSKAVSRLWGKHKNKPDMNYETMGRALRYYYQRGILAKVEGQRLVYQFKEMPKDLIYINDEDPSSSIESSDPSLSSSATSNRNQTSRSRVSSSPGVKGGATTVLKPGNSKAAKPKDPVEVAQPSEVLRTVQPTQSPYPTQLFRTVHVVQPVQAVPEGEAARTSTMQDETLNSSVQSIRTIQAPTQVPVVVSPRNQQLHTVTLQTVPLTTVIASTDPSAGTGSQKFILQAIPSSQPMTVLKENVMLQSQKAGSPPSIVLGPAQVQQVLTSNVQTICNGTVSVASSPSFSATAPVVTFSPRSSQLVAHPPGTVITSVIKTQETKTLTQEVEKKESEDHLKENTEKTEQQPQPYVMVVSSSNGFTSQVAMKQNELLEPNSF
For a further experiment, the target named is T5, EHF (Homo sapiens, UniProt Q9NZC4 1-300).
T5 sequence: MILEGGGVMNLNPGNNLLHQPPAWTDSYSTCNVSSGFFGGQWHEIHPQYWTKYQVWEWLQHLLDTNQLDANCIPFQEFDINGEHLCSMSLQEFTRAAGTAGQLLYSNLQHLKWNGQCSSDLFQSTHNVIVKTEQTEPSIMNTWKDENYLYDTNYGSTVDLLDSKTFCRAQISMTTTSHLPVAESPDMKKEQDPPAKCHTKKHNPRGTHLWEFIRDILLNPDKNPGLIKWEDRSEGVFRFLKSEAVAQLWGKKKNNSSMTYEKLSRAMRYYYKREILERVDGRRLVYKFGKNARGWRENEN
In a few lines:
as §1

Another experiment addresses SPI1 (Homo sapiens, UniProt P17947 1-270). In a few lines: as §1
The target of a further experiment is SPIB (Homo sapiens, UniProt Q01892 1-262). Put shortly:
as §1

A further experiment addresses T6, ELK3 (Homo sapiens, UniProt P41970 1-407).
T6 sequence: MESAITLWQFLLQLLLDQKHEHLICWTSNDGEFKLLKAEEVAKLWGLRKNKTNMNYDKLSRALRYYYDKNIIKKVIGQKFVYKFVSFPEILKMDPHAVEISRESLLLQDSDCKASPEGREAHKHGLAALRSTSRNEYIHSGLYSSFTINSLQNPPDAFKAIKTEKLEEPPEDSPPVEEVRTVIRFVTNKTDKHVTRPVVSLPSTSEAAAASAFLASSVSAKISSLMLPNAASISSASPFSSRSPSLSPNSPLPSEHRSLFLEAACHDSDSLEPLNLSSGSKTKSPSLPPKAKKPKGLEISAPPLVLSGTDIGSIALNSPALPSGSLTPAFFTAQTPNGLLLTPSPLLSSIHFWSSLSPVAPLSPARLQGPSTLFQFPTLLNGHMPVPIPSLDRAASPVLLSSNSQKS
In a few lines:
as §1

For the next experiment, the target named is T7, FEV (Homo sapiens, UniProt Q99581 1-238).
T7 sequence: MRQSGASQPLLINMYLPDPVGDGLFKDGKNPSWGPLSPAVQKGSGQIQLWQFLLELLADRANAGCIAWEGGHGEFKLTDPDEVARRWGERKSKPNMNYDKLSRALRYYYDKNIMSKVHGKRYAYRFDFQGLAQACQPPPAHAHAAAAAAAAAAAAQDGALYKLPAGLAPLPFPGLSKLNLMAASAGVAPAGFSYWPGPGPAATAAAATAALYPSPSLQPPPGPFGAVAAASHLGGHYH
Put shortly: as §1

Another experiment has as its target ETV5 (Homo sapiens, UniProt P41161 1-510). In a few lines: as §1
The target of the next experiment is T8, SPIC (Homo sapiens, UniProt Q8N5J4 1-248).
T8 sequence: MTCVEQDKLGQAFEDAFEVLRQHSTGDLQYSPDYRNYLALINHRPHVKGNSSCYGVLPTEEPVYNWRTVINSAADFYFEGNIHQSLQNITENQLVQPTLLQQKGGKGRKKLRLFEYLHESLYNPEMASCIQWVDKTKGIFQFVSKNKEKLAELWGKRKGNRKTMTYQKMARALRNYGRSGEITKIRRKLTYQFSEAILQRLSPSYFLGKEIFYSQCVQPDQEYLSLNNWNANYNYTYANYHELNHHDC
Put shortly:
as §1

Another experiment has as its target ELF4 (Homo sapiens, UniProt Q99607 1-663). Put shortly: as §1
The target of another experiment is T9, ELK4 (Homo sapiens, UniProt P28324-2 1-405).
T9 sequence: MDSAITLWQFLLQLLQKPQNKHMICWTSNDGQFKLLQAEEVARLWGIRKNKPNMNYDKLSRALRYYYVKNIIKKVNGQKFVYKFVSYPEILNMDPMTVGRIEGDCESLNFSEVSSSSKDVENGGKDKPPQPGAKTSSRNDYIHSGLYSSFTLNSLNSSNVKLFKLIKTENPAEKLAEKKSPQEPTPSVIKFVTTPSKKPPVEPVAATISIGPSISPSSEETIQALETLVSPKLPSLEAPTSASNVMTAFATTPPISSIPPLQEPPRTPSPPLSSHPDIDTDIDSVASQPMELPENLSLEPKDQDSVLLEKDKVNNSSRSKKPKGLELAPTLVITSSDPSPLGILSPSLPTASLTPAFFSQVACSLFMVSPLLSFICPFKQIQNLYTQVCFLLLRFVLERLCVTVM
In a few lines:
as §1

In the next experiment the target is T10, ETV2 (Homo sapiens, UniProt O00321 1-342).
T10 sequence: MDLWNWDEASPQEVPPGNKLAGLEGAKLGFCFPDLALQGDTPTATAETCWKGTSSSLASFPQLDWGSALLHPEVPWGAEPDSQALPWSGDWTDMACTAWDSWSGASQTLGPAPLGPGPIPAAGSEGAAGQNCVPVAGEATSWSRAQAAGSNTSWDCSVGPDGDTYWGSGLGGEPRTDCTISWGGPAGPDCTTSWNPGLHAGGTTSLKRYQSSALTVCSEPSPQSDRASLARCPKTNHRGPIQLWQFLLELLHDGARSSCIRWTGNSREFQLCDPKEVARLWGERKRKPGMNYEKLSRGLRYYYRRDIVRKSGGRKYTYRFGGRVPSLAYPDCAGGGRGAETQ
Put shortly:
as §1

The next experiment concerns the target T11, ELF3 (Homo sapiens, UniProt P78545 1-371).
T11 sequence: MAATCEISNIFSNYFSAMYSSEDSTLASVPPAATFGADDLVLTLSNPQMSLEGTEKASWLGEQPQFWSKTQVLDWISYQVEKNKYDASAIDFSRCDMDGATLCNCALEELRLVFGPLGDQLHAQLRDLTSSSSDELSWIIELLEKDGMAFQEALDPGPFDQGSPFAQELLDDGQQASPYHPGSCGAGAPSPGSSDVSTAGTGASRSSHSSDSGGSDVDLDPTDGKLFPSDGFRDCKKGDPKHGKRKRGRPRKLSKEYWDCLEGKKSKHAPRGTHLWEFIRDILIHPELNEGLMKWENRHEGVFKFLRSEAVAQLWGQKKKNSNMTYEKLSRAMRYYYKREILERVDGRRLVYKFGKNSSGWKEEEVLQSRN
In a few lines:
as §1

The next experiment concerns the target ETV1 (Homo sapiens, UniProt P50549 1-477). In a few lines:
as §1

ELF4, sequence (Q99607 whole entry): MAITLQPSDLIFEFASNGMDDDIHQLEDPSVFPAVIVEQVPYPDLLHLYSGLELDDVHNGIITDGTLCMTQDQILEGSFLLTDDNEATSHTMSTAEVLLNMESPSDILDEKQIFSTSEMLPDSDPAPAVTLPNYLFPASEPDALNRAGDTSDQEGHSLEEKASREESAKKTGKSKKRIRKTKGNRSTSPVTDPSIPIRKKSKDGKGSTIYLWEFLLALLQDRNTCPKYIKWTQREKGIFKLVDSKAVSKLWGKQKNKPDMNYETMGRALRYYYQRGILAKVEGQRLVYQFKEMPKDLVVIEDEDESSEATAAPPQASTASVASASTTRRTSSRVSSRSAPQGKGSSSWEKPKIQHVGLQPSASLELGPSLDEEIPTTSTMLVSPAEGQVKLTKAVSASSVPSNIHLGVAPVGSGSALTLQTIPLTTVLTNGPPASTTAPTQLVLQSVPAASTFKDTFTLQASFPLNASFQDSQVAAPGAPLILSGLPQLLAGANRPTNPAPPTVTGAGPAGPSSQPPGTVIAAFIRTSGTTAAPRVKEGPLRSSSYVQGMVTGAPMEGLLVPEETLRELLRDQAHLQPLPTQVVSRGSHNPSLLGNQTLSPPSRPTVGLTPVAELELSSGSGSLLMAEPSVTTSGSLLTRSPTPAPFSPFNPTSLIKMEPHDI
ETV5, sequence (P41161 whole entry): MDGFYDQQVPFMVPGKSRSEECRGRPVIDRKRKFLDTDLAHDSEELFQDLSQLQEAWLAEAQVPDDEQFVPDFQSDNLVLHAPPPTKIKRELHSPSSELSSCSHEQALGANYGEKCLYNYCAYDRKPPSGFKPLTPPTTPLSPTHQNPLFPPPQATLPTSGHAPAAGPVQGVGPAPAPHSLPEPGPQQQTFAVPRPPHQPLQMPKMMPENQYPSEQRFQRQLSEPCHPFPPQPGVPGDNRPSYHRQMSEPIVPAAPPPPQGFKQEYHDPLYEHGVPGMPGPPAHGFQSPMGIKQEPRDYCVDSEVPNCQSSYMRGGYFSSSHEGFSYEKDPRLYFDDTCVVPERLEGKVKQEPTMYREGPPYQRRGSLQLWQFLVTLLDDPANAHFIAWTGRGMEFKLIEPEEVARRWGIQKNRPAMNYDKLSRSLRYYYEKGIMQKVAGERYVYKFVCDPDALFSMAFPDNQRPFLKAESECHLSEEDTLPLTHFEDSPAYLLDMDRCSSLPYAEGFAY
ETV1, sequence (P50549 whole entry): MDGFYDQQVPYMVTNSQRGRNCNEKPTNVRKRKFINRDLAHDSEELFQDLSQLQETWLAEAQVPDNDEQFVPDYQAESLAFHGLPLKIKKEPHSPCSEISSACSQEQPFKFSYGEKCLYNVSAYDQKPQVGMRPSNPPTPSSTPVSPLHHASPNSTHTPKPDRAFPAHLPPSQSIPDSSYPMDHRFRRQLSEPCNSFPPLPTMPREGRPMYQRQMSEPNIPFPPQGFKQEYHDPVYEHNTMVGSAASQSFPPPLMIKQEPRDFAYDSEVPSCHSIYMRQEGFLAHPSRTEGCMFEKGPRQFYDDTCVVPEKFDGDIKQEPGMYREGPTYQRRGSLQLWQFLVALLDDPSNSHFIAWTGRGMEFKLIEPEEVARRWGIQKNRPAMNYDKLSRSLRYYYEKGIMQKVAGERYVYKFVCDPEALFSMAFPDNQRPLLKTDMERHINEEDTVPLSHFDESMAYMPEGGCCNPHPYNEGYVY
SPIB, sequence (Q01892 whole entry): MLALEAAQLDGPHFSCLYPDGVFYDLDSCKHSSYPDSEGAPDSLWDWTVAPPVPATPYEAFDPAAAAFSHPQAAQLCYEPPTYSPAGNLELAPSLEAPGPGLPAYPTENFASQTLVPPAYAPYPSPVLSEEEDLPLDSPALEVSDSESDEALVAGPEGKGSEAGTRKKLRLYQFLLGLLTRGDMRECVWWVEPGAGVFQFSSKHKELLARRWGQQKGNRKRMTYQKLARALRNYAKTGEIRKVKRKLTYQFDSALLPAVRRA

With GCTTGG, the binding signal in the experiment with FLI1 is 1.19 fold enrichment (6-mer frequency, TF over GST control); with ELK1, 1.15 fold enrichment (6-mer frequency, TF over GST control); with GABPA it was 1.12 fold enrichment (6-mer frequency, TF over GST control); with ERG, 1.09 fold enrichment (6-mer frequency, TF over GST control); with ELF1, 1.08 fold enrichment (6-mer frequency, TF over GST control); with EHF, 1.05 fold enrichment (6-mer frequency, TF over GST control). Also, the binding signal in the experiment with SPI1 was 1.04 fold enrichment (6-mer frequency, TF over GST control); in the experiment with SPIB, 1.16 fold enrichment (6-mer frequency, TF over GST control); with ELK3, 1.15 fold enrichment (6-mer frequency, TF over GST control); with FEV, 1.03 fold enrichment (6-mer frequency, TF over GST control); with ETV5 it was 1.02 fold enrichment (6-mer frequency, TF over GST control); with SPIC, 1.03 fold enrichment (6-mer frequency, TF over GST control). Moreover, the binding signal with ELF4 was 1.07 fold enrichment (6-mer frequency, TF over GST control); with ELK4 it was 1.11 fold enrichment (6-mer frequency, TF over GST control); with ETV2, 1.07 fold enrichment (6-mer frequency, TF over GST control); with ELF3, 1.14 fold enrichment (6-mer frequency, TF over GST control); with ETV1 it was 1.22 fold enrichment (6-mer frequency, TF over GST control).
Regarding GTCCCT, the binding signal in the experiment with FLI1 is 1.15 fold enrichment (6-mer frequency, TF over GST control); with ELK1, 1.29 fold enrichment (6-mer frequency, TF over GST control); with GABPA it was 1.2 fold enrichment (6-mer frequency, TF over GST control); with ERG, 1.24 fold enrichment (6-mer frequency, TF over GST control); with ELF1 it was 1.28 fold enrichment (6-mer frequency, TF over GST control); with EHF it was 1.27 fold enrichment (6-mer frequency, TF over GST control). The binding signal with SPI1 was 1.38 fold enrichment (6-mer frequency, TF over GST control); with SPIB, 1.18 fold enrichment (6-mer frequency, TF over GST control); with ELK3, 1.16 fold enrichment (6-mer frequency, TF over GST control); in the experiment with FEV, 1.28 fold enrichment (6-mer frequency, TF over GST control); with ETV5, 1.18 fold enrichment (6-mer frequency, TF over GST control); with SPIC it was 1.29 fold enrichment (6-mer frequency, TF over GST control). Besides, the binding signal in the experiment with ELF4 was 1.31 fold enrichment (6-mer frequency, TF over GST control); with ELK4, 1.27 fold enrichment (6-mer frequency, TF over GST control); with ETV2, 1.22 fold enrichment (6-mer frequency, TF over GST control); with ELF3, 1.23 fold enrichment (6-mer frequency, TF over GST control); in the experiment with ETV1, 1.26 fold enrichment (6-mer frequency, TF over GST control).
